Results published in PubChem BioAssay (EPA / NIEHS).
Inconclusive results are not listed. Active and inactive are the calls of the source. The calls were made as follows: active = hit-call score of the fitted dose curve at least 0.9, where 1 is the maximum; inconclusive = response in the unintended direction; inactive = score below 0.9.

target: Peroxisome proliferator-activated receptor gamma (Homo sapiens) (UniProt P37231); assay: ATG_PPARg_TRANS: Attagene TRANS-FACTORIAL HepG2 Assay for human Peroxisome Proliferator-activated Receptor-gamma (PPARg) (AID 2283007)
Method: ATG_TRANS is a cell-based, multiplexed-readout assay that uses HepG2, a human liver cell line, with measurements taken at 24 hours after chemical dosing in a 24-well plate.ATG_PPARg_TRANS is one of 30 assay component(s) measured or calculated from the ATG_TRANS assay. It is designed to make measurements of mRNA induction, a form of inducible reporter, as detected with fluorescence intensity signals by Reverse transcription polymerase chain reaction (RT-PCR) and Capillary electrophoresis technology.Data from the assay component ATG_PPARg_TRANS was analyzed into 1 assay endpoint. This assay endpoint, ATG_PPARg_TRANS, was analyzed in the positive analysis fitting direction relative to DMSO as the negative control and baseline of activity. Using a type of inducible reporter, measures of mRNA for gain-of-signal activity can be used to understand the reporter gene at the transcription factor-level as they relate to the gene PPARG. Furthermore, this assay endpoint can be referred to as a primary readout, because this assay has produced multiple assay endpoints where this one serves a reporter gene function. To generalize the intended target to other relatable targets, this assay endpoint is annotated to the nuclear receptor intended target family, where the subfamily is non-steroidal.
Human liver HepG2 cells are transiently transfected with multiple reporter transcription units (MRTUs) in 6-well plates using FuGene 6 reagent (Roche; 3 ml FuGene/1 mg DNA). The MRTU constructs are regulated by a cis-regulating element (promoter). […] A major difference between the CIS and TRANS system is that in CIS activities of endogenous TFs are measured, whereas the TRANS assay evaluates changes in activities of exogenous, chimeric NR-Gal4 proteins. […] At the end of 24 hour incubation, total RNA was isolated using TriZol reagent (Invitrogen). The isolated RNA is then reverse-transcribed using oligo(dT) primer and Mo-MLV reverse transcriptase (Invitrogen) with DNAse I (Ambion) treatment for 30 min. The one-tenth of the produced cDNA was amplified by PCR using Taq DNA polymerase (Invitrogen) and two reporter sequence-specific primers. The PCR products were fluorescently labeled by primer extension with 6-arboxyfluorescein (6-FAM) 5'-labeled reporter sequence-specific primer (2 min at 95 C, 20 s at 68 C and 10 min at 72 C) and these products were digested with 5U of HpaI (New England Biolabs) for 2h at 37 C. The fragments were purified using Qiaquick PCR columns (Qiagen), analyzed on an ABI 3130xL genetic analyzer (Applied Biosystems) with peak positions identified by using a set of X-rhodamine (ROX)-labeled MapMarker1000 molecular weight standards (BioVentures). The raw capillary electrophoresis data was processed using Attagraph software (Attagene).

Sequence of Peroxisome proliferator-activated receptor gamma (Homo sapiens) (P37231 whole entry, looked up): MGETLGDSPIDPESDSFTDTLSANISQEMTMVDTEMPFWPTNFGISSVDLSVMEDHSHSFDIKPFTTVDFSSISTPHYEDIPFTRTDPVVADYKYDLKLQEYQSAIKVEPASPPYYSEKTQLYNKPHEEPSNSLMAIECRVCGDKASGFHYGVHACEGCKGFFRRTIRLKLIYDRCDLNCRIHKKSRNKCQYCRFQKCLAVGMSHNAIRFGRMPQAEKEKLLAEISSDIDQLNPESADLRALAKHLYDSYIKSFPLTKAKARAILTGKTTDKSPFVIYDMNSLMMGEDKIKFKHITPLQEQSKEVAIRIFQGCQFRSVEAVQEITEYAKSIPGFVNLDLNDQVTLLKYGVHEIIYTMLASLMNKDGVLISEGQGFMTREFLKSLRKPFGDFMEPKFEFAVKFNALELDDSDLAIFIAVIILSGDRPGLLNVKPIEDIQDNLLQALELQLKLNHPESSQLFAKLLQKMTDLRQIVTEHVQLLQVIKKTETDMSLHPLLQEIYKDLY

| SMILES | outcome | AC50 |
| --- | --- | --- |
| O=[N+]([O-])c1ccc(C=Cc2ccc([N+](=O)[O-])cc2S(=O)(=O)O)c(S(=O)(=O)O)c1 | inactive |  |
| CCN(CC)c1ccc(C(=C2C=CC(=[N+](CC)CC)C=C2)c2ccc(S(=O)(=O)O)cc2S(=O)(=O)[O-])cc1 | inactive |  |
| O=C(O)CCCCCCCC(=O)O | inactive |  |
| NCCCCCCN | inactive |  |
| CC(C)=CCO | inactive |  |
| CC(=O)O[C@]1(C(C)=O)CC[C@H]2[C@@H]3C[C@H](C)C4=CC(=O)CC[C@]4(C)[C@H]3CC[C@@]21C |  | 21.9 µM (active) |
| CCCCC(CC)COCCC#N (stereo not given) | inactive |  |
| CCCCCCCCCOC(C)=O | inactive |  |
| COc1ccc(Nc2ccccc2)c(C)c1 |  | 31.5 µM (active) |
| O=c1[nH]c(=O)n([C@H]2CCCO2)cc1F | inactive |  |
| CC(C)C1CCC(O)CC1 (stereo not given) | inactive |  |
| COC(=O)Cc1cccc2ccccc12 |  | 66.5 µM (active) |
| CC1COc2ccccc2N1C(=O)C(Cl)Cl (stereo not given) | inactive |  |
| O=C1CCCCCCCCCCCCCCO1 |  | 60.1 µM (active) |
| OCCCCCO | inactive |  |
| CCCCCCCCCCC(CO)CCCCCCCC (stereo not given) | inactive |  |
| CC(C=O)Cc1ccc(C(C)C)cc1 (stereo not given) | inactive |  |
| CCN(CC)CCOC(=O)c1ccc(N)cc1 | inactive |  |
| CCCCCCCCCC=O |  | 45.4 µM (active) |
| CCCCCCCCCCCCCCCC(=O)O | inactive |  |

| SMILES | outcome | AC50 |
| --- | --- | --- |
| COC(C(=O)O)c1ccccc1 (stereo not given) | inactive |  |
| Cc1ccc2ccccc2n1 | inactive |  |
| O=C(O)CCSCCC(=O)O | inactive |  |
| CCC(=O)OCCC(C)CCC=C(C)C (stereo not given) | inactive |  |
| O=C(Oc1ccccc1)c1ccc(O)cc1 | inactive |  |
| Nc1cccc(S(=O)(=O)c2cccc(N)c2)c1 | inactive |  |
| CCCCCCCCCCCCOCCO |  | 33.4 µM (active) |
| CNCCCC12CCC(c3ccccc31)c1ccccc12 | inactive |  |
| C=CC(=O)OCCn1c(=O)n(CCOC(=O)C=C)c(=O)n(CCOC(=O)C=C)c1=O |  | 8.83 µM (active) |
| NNc1nc(-c2ccc(N)cc2)cs1 | inactive |  |
| CC(CC(C)(C)C)CC(C)(C)CC(C)(C)C (stereo not given) | inactive |  |
| C=CCOC(=O)CCC1CCCCC1 | inactive |  |
| O=C1NC(=O)c2ccccc21 | inactive |  |
| CC(CCO)CCCC(C)(C)O (stereo not given) | inactive |  |
| Cc1ccc2n[nH]nc2c1 | inactive |  |
| O=C(O)c1cn(C2CC2)c2cc(N3CCNCC3)c(F)cc2c1=O | inactive |  |
| O=C(O)C[C@H](O)C[C@H](O)/C=C/c1c(C2CC2)nc2ccccc2c1-c1ccc(F)cc1 |  | 20.2 µM (active) |
| CCCc1c(OCCCOc2ccc(OCC(=O)O)cc2)ccc(C(C)=O)c1O |  | 0.195 µM (active) |
| CCCCCCCCCCCCSC | inactive |  |
| C#C[C@]1(O)CC[C@H]2[C@@H]3CCC4=Cc5oncc5C[C@]4(C)[C@H]3CC[C@@]21C | inactive |  |
